# In paper PMC8384837, “Expanding the binding specificity for RNA recognition by a PUF domain”:
# Biological target: PUM1 PUF domain R5-PRH (Homo sapiens, UniProt Q14671 828-1176, C1007P;Q1011H)
# Assay: yeast three-hybrid, YBZ-1, SC-Leu-His + 0.5 mM 3-AT, 4 days
# Conditions: tags: N-Gal4 AD-HA kept; label: inside an RPR1-promoter hybrid RNA with tandem MS2 sites; ssRNA
# How it was run: (§1)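 Pumilio-1 PUF domain libraries, randomized (NNK) at the three base-contacting residues of each repeat, were co-expressed with matching RNA elements from a centromeric plasmid in strain YBZ-1 (LexA–MS2 coat fusion, HIS3 reporter). Transformants were plated on SC-Leu (input) and SC-Leu-His + 0.5 mM 3-AT (selection) for four days, and repeat regions were PCR-amplified and Illumina-sequenced. The interaction score is the log2 change in variant frequency from input to selection, with pseudocount 1 where absent.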
row,Sequence,binding signal
1,GGCUAGAACUAGUGGAUCCCCCGGCGCCCGGCGGCUCGAGCCCGGGUAAGUGUUAAUAGUCUGCAUGCCGCCGGGCGCCAUGCCUGCAGGUCGACUCUAGAAAACAUG,3.48 log2 enrichment (interaction score)
2,GGCUAGAACUAGUGGAUCCCCCGGCGCCCGGCGGCUCGAGCCCGGGUAAGUGUGAAUAGUCUGCAUGCCGCCGGGCGCCAUGCCUGCAGGUCGACUCUAGAAAACAUG,2.93 log2 enrichment (interaction score)
3,GGCUAGAACUAGUGGAUCCCCCGGCGCCCGGCGGCUCGAGCCCGGGUAAGUGUAAAUAGUCUGCAUGCCGCCGGGCGCCAUGCCUGCAGGUCGACUCUAGAAAACAUG,3.22 log2 enrichment (interaction score)

# Biological target: PUM1 PUF domain R5-GHL (Homo sapiens, UniProt Q14671 828-1176, C1007G;R1008H;Q1011L)
# Assay: as above
# Conditions: tags: N-Gal4 AD-HA kept; label: inside an RPR1-promoter hybrid RNA with tandem MS2 sites; ssRNA
# How it was run: as §1
# PUM1 PUF domain R5-GHL, sequence (Q14671 828-1176 C1007G/R1008H/Q1011L): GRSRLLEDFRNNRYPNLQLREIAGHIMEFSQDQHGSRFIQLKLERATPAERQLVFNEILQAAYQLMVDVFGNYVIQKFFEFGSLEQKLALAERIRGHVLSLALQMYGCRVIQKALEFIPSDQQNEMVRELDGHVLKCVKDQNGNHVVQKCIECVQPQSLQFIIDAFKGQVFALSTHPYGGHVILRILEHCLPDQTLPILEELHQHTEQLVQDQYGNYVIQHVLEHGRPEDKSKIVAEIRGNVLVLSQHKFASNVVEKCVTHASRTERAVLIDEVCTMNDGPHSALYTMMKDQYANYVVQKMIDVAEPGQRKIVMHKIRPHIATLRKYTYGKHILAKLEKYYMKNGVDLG
row,Sequence,binding signal
1,GGCUAGAACUAGUGGAUCCCCCGGCGCCCGGCGGCUCGAGCCCGGGUAAGUGUUAAUAGUCUGCAUGCCGCCGGGCGCCAUGCCUGCAGGUCGACUCUAGAAAACAUG,3.73 log2 enrichment (interaction score)
2,GGCUAGAACUAGUGGAUCCCCCGGCGCCCGGCGGCUCGAGCCCGGGUAAGUGUGAAUAGUCUGCAUGCCGCCGGGCGCCAUGCCUGCAGGUCGACUCUAGAAAACAUG,2.8 log2 enrichment (interaction score)
3,GGCUAGAACUAGUGGAUCCCCCGGCGCCCGGCGGCUCGAGCCCGGGUAAGUGUAAAUAGUCUGCAUGCCGCCGGGCGCCAUGCCUGCAGGUCGACUCUAGAAAACAUG,4.22 log2 enrichment (interaction score)

# Biological target: PUM1 PUF domain R4-PFF (Homo sapiens, UniProt Q14671 828-1176, N971P;H972F;Q975F)
# Assay: as above
# Conditions: tags: N-Gal4 AD-HA kept; label: inside an RPR1-promoter hybrid RNA with tandem MS2 sites; ssRNA
# How it was run: as §1
# PUM1 PUF domain R4-PFF, sequence (Q14671 828-1176 N971P/H972F/Q975F): as the sequence (Q14671 828-1176 C1007G/R1008H/Q1011L) above, with N144P, H145F, Q148F, G180C, H181R, L184Q counted along it
row,Sequence,binding signal
1,GGCUAGAACUAGUGGAUCCCCCGGCGCCCGGCGGCUCGAGCCCGGGUAAGUGUACAUAGUCUGCAUGCCGCCGGGCGCCAUGCCUGCAGGUCGACUCUAGAAAACAUG,3.52 log2 enrichment (interaction score)
2,GGCUAGAACUAGUGGAUCCCCCGGCGCCCGGCGGCUCGAGCCCGGGUAAGUGUAAAUAGUCUGCAUGCCGCCGGGCGCCAUGCCUGCAGGUCGACUCUAGAAAACAUG,5.26 log2 enrichment (interaction score)
3,GGCUAGAACUAGUGGAUCCCCCGGCGCCCGGCGGCUCGAGCCCGGGUAAGUGUAUAUAGUCUGCAUGCCGCCGGGCGCCAUGCCUGCAGGUCGACUCUAGAAAACAUG,7.66 log2 enrichment (interaction score)
